In experiment [1] the test system is Wnt5a (protein binding on small-molecule microarray). In words: Wnt5a binders on small-molecule microarray, primary screen, biophysical, 635/667 nm fluorescence (AID 1142).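 Further: fluorescence read at 667 nm with signal to noise per printed feature.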 To be noted: 635 nm fluorescence, higher = more signal.
A short description of experiment [2]: cell viability in Huh7 cells, primary screen, cytotoxicity control for HCV replication inhibitor project, CellTiter-Glo luminescence, basal, 48 h (AID 1143).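 Further: Huh7 hepatoma cells carrying a hepatitis C replication reporter with no stimulus; test concentration not given here.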 The following applies: Huh7 HCV replicon, higher = more signal, called active from +8 up or from −8 down.
Experiment [3] in a line: P. aeruginosa biofilm formation inhibitors, primary screen, PAO1 strain, BacTiter-Glo luminescence, LB-PBS (AID 1144). To be noted: 12 h, higher = more signal.
Experiment [4] in a line: CREB reporter modulators without forskolin, primary screen, cell-based, PC12, CRE-LacZ reporter, unstimulated (AID 1145). The following applies: no forskolin, luminescence, 4.5 h, higher = more signal, called active from +8 up or from −8 down.
Experiment [5] can be described thus: CREB reporter modulators under forskolin, primary screen, cell-based, PC12, CRE-LacZ reporter, forskolin-stimulated (AID 1146).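 Further: PC12 cells with 6xCRE LacZ reporter stimulated by forskolin 10 µM; beta-galactosidase reporter signal reflecting CREB driven transcription.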 The following applies: luminescence, 4.5 h, higher = more signal, called active from +8 up or from −8 down.
The target of experiment [6] is Streptavidin (Streptomyces avidinii) (UniProt P22629). Kind of experiment: streptavidin binders on small-molecule microarray, primary screen, artefact control for SMM compound annotation, biophysical, 635/667 nm fluorescence (AID 1147).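 Further: signal reflects streptavidin binding to arrayed compounds as a control protein.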 To be noted: streptavidin binding, higher = more signal.
Streptavidin (Streptomyces avidinii), sequence (P22629 whole entry, looked up): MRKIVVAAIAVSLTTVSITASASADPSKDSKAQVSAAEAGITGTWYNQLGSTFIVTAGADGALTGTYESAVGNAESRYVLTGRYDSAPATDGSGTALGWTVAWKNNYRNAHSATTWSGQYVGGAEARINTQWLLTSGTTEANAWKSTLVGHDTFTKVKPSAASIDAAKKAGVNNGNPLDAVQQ
Experiment [7] can be described thus: small-molecule binders of probe aInhba, primary screen, biochemical, small-molecule microarray, 635/667 nm fluorescence (AID 1148).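 Further: score merges 667nm spot fluorescence with signal-to-noise for antibody binding to printed compounds.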 The following applies: higher = more signal.
For experiment [8], the target named is Torsin-1A (Homo sapiens) (UniProt O14656). Kind of experiment: torsin A binders from cell lysate, primary screen, small-molecule microarray, wild-type, 635/667 nm (AID 1149). The following applies: COS7 hTOR1A-WT lysate, 635 nm fluorescence, higher = more signal.
Torsin-1A (Homo sapiens), sequence (O14656 whole entry, looked up): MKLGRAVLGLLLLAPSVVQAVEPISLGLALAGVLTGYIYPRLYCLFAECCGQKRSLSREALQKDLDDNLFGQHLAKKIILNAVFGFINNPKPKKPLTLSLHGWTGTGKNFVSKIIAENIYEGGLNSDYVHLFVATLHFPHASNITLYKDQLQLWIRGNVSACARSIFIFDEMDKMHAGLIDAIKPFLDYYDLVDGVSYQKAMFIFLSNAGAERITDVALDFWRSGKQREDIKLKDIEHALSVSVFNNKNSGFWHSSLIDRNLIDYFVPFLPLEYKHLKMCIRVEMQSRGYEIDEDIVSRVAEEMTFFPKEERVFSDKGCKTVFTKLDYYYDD
Experiment [9] has the same target. In words: small-molecule binders of mutant TOR1A in lysate, primary screen, cell lysate, small-molecule microarray, COS7 lysate, 635/667 nm fluorescence (AID 1150).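 Further: score pools 667 nm emission and signal to noise measuring lysate protein binding.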 The following applies: COS7 hTOR1A mutant lysate, 635 nm fluorescence, higher = more signal.
For experiment [10], the system named is Sonic hedgehog protein (Shh). In words: small-molecule binders of Shh protein, primary screen, biochemical, small-molecule microarray, 635/667 nm fluorescence (AID 1151).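 Further: Shh protein binding to compounds spotted on small-molecule microarray slides; score combines spot fluorescence intensity with signal-to-noise across triplicate slides.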 To be noted: small-molecule microarray binding, 635 nm fluorescence; higher = more signal.

Activity calls are given as the source filed them. Unless noted, how the calls were made is not given here.

Take `COc1ccccc1CN1C(=O)c2ccccc2[C@@]2(Cc3ccccc3N(CC(C)C)C2=O)[C@@H]1c1ccc(CO)cc1`: the composite z-score in [1] was -0.37; in experiment [6], -0.551; in experiment [7], 0.027; in experiment [8], -0.913; in experiment [9], -0.0676; in experiment [10], -0.452. Also, the z-score in experiment [2] is 0.332 (inactive); in experiment [3], 0.8 (inactive); in [4], -0.412 (inactive); in experiment [5], 0.462 (inactive).
As for `O=C(CS)NCCCCCCNC(=O)[C@@H]1C[C@@H]2C(=O)N[C@@H](Cc3ccccc3)C(=O)N2[C@@H]1c1cccc(OCCO)c1`, the composite z-score is 0.879 in experiment [1]; 0.253 in [6]; -0.163 in [7]; 1.1 in experiment [8]; 1.48 in experiment [9]; 1.49 in experiment [10]. For the same molecule, the z-score in [2] was 0.0037 (inactive); in [3], -0.614 (inactive); in experiment [4], -0.134 (inactive); in experiment [5] it was -0.112 (inactive).
As to `COc1cccc(-c2cccc(=O)o2)c1`, the composite z-score was 0.595 in experiment [1]; 0.438 in experiment [6]; 0.177 in [7]; 0.0114 in experiment [8]; 0.698 in experiment [9]; -0.207 in [10]. Besides, the z-score is 0.064 (inactive) in experiment [2], 0.77 (inactive) in [3], -0.228 (inactive) in [4] and -0.977 (inactive) in [5].
`O=C1N[C@@H](Cc2ccccc2)C(=O)N2[C@@H]1C[C@@H](C(=O)O)[C@H]2c1cccc(OCCO)c1`: the composite z-score in experiment [1] was 0.0465; in experiment [6], 0.0555; in [7] it was -0.128; in [8] it was 1.14; in [9] it was 0.719; in experiment [10] it was 1.77. Moreover, the z-score in experiment [2] was -0.333 (inactive); in experiment [3], -0.965 (inactive); in experiment [4], 0.692 (inactive); in experiment [5], 0.321 (inactive).
In the case of `C=CCN1C(=O)[C@@]2(Cc3ccccc31)N=C(c1ccc(OCCCO)cc1)O[C@H]2c1ccccc1`, the composite z-score in experiment [1] was found to be 0.344; in experiment [6], 0.0866; in [7], 0.195; in experiment [8] it was 0.698; in [9], 0.855; in experiment [10] it was 1.14. Besides, the z-score is -3.53 (inactive) in experiment [2], -0.144 (inactive) in experiment [3], 0.47 (inactive) in [4] and -1.81 (inactive) in experiment [5].
In the case of `COC(=O)C[C@H]1O[C@]2(C(=O)N(C)c3ccccc32)[C@@H](C)[C@@H]1[Si](C)(C)F`, the composite z-score in experiment [1] turned out to be 0.56; in experiment [6], 0.454; in experiment [7], 0.0301; in experiment [8] it was 0.142; in [9], 0.164; in [10], 1.79. In addition, the z-score was -1.18 (inactive) in experiment [2], -0.852 (inactive) in experiment [3], 1.03 (inactive) in experiment [4] and -0.383 (inactive) in experiment [5].
In the case of `[N-]=[N+]=NCc1ccccc1[C@@H]1OC(c2ccc(OCCCO)cc2)=N[C@]1(Cc1ccccc1)C(N)=O`, the composite z-score is 0.601 in [1]; 2.03 in experiment [6]; 0.228 in experiment [7]; 0.162 in experiment [8]; -0.106 in experiment [9]; -0.315 in experiment [10]. Moreover, the z-score in experiment [2] was -1.72 (inactive); in experiment [3], -1.85 (inactive); in [4], -1.19 (inactive); in experiment [5] it was -2.1 (inactive).
As for `C=CCNC(=O)[C@@H]1[C@H]2C(=O)O[C@H](c3ccccc3)[C@H](c3ccccc3)N2[C@H](c2ccc(OCCO)cc2)[C@@]12C(=O)Nc1ccc(C#CCC(C(=O)OC)C(=O)OC)cc12`, the composite z-score in experiment [1] was found to be 0.187; in [6], 0.316; in experiment [7], 0.573; in [8] it was 0.309; in [9], 1.46; in [10], 1.49. The z-score in experiment [2] is -3.86 (inactive); in experiment [3] it was 0.827 (inactive); in experiment [4], 0.488 (inactive); in experiment [5], -1.19 (inactive).
`Cc1ccccc1C(O)C1C=CC2C(=O)N(c3ccccc3)C(=O)C2N1Nc1ccc(C(C)C)cc1` (stereo not given): the composite z-score is 0.0944 in experiment [1]; 1.26 in experiment [6]; 0.176 in experiment [7]; -0.0717 in [8]; 0.62 in [9]; 0.214 in [10]. Besides, the z-score in experiment [2] is -0.0816 (inactive); in [3], -0.481 (inactive); in experiment [4], 0.812 (inactive); in experiment [5], 0.131 (inactive).
On to `C=C(C)[C@@H]1CC=C(C(O)C2C=CC3C(=O)N(c4ccccc4)C(=O)C3N2Nc2ccccc2)CC1` (stereo not given in full), for which the composite z-score was found to be 0.371 in [1]; 2.43 in experiment [6]; 0.906 in experiment [7]; 0.476 in experiment [8]; 0.579 in experiment [9]; 0.456 in experiment [10]. For the same molecule, the z-score in experiment [2] was 0.0984 (inactive); in [3], -1.65 (inactive); in experiment [4] it was 0.0569 (inactive); in experiment [5], -0.0811 (inactive).
On to `CN(C)CCCCCCNC(=O)[C@@H]1C[C@@H]2C(=O)N[C@@H](Cc3ccccc3)C(=O)N2[C@@H]1c1ccc(O)cc1`, for which the composite z-score is 0.484 in experiment [1]; 0.405 in experiment [6]; -0.025 in experiment [7]; 0.641 in experiment [8]; 1.37 in [9]; 2.19 in experiment [10]. Besides, the z-score in [2] was -0.764 (inactive); in experiment [3], -0.0157 (inactive); in [4], -0.528 (inactive); in experiment [5], -0.167 (inactive).
On to `COC(=O)C(CC#Cc1ccc2c(c1)[C@]1(C(=O)N2)[C@H](C(=O)Nc2nc3ccccc3s2)[C@H]2C(=O)O[C@H](c3ccccc3)[C@H](c3ccccc3)N2[C@@H]1c1ccccc1OCCO)C(=O)OC`, for which the composite z-score in [1] was 0.573; in [6], 0.679; in [7] it was 0.12; in experiment [8], 0.25; in experiment [9], 0.733; in experiment [10], 1.03. Also, the z-score in experiment [2] is -5 (inactive); in [3], -0.438 (inactive); in [4] it was 0.389 (inactive); in experiment [5], 0.372 (inactive).
Consider `C=CCOC(=O)[C@H]1[C@@H]2C(=O)O[C@@H](c3ccccc3)[C@@H](c3ccccc3)N2[C@@H](c2ccc(OCCOC(=O)[C@H]3C[C@H]4C(=O)N[C@@H](CCCCNC(C)=O)C(=O)N4[C@H]3c3cccc(OCCO)c3)cc2)[C@]12C(=O)Nc1ccccc12`, for which the composite z-score in experiment [1] is 0.791; in [6], -0.365; in experiment [7], -0.21; in experiment [8], 0.983; in experiment [9], 0.934; in experiment [10], 2.07. The z-score is -1.1 (inactive) in experiment [2], -0.292 (inactive) in [3], -1.08 (inactive) in experiment [4] and -0.908 (inactive) in experiment [5].
